An excerpt weighted towards active compounds, which were near 28% of everything screened.
CD11b adhes enh: enhancers of CD11b/CD18 adhesion to fibrinogen, primary screen, K562 cells, luminescence; ATPlite luminescence; activation, % at 10 µM; actives 0.07% (n = 93,000); AID 1499, 2009;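 active = 10 µM primary screen giving 50% or more activity, confirmed by 40% or more on retest at that dose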
CYP2C19 activ: human CYP2C19 activators, primary screen, biochemical, luminescence | recombinant CYP2C19, luciferin-H EGE luminescence; hits give high values; 0 = fully inhibited enzyme, 1 = untreated enzyme | 96,000 tested, under 10 active | activation factor at 5 µM | Cytochrome P450 2C19 (Homo sapiens), P33261;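 active = activation factor of at least 2 at 5 µM in the primary screen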;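 note: 0 = wells with 2.5 mM tranylcypromine and 1 = vehicle-only wells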
CYP2C9 inhib: blockers of cytochrome P450 2C9 activity – biochemical, luminescence, ADME assay, primary screen; CYP2C9 Supersomes, luciferin-H conversion; inhibition, % at 5 µM; actives 20% (n = 96,000); AID 777, 2007;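 active = blocking of liver enzyme CYP2C9 beyond about 50% at 5 µM, limit read from the data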
Target sequence (P11712 whole entry, looked up): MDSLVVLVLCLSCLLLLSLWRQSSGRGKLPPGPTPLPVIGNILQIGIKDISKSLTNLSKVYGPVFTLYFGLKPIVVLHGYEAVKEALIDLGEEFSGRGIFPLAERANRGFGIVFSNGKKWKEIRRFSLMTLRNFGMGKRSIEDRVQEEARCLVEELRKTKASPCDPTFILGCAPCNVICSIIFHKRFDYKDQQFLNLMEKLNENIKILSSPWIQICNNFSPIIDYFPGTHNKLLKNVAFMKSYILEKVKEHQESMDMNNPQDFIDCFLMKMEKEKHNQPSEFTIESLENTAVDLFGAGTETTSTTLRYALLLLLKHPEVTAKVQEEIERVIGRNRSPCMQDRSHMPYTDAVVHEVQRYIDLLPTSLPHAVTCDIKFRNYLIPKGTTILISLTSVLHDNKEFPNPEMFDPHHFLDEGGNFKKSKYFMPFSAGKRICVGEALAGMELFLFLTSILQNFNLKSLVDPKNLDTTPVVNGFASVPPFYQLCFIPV
CYP2C19 inh: blockers of cytochrome P450 2C19 activity – biochemical, luminescence, ADME assay, primary screen | CYP2C19 Supersomes, luciferin-H EGE luminescence, 30 min | P33261 | inhibition, % at 5 µM | AID 778, 2007 | actives 21% (n = 96,000);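 active = CYP2C19 inhibition above a set limit at 5 µM in the primary screen, cut at about 50% in these data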;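 note: plate controls were negative control wells for no effect and 2.5 mM tranylcypromine positive control for full effect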
CYP2C9 act: human CYP2C9 activators, primary screen, biochemical, luminescence; Cytochrome P450 2C9 (Homo sapiens), P11712; recombinant CYP2C9, luciferin-H conversion; hits give high values; factor 1 = untreated enzyme, 0 = blocked; activation factor at 5 µM; actives 1.4% (n = 96,000);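 active = activation factor of 2 or more for CYP2C9 at a 5 µM dose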;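 note: 0 = sulfaphenazole-blocked wells and 1 = vehicle-only wells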
CD11b adhes inh: inhibitors of CD11b/CD18 adhesion to fibrinogen, primary screen, K562 cells, luminescence; Integrin beta-2 (Homo sapiens) + Integrin alpha-M (Homo sapiens), P05107+P11215; ATPlite luminescence; Mn2+ added to activate the integrin; inhibition, % at 10 µM; actives 0.54% (n = 93,000); AID 1497, 2009;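 active = primary inhibition of 50% or more at 10 µM, then 40% or more on retest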
Numbers without * were called inactive; x = no result given.

SMILES | CD11b adhes enh | CYP2C19 activ | CYP2C9 inhib | CYP2C19 inh | CYP2C9 act | CD11b adhes inh
CCOc1ccc(C(C)=O)cc1COc1ccc(-n2cnnn2)cc1 | 1.4 | 0 | 78.2* | 97.0* | 0.2 | -27.5
O=C(Nn1nnnc1Nc1ccccc1)C12CC3CC(CC(C3)C1)C2 | -1.2 | 0.3 | 33.0 | 71.3* | 0.7 | -4.1
O=C(c1ccco1)N1CCN(CC(O)Cn2c3ccccc3c3ccccc32)CC1 (stereo unspecified) | 4.0 | 0.2 | 88.0* | 83.3* | 0.1 | -2.8
COC(=O)c1ccc(Oc2coc3cc(OCc4ccc([N+](=O)[O-])cc4)ccc3c2=O)cc1 | 44.7 | x | x | x | x | -17.4
CCOC(=O)c1c(NC(=O)CN2CCOCC2)sc(C(=O)NC)c1C | -2.7 | 0.6 | 39.0 | 36.7 | 0.6 | -8.0
COc1ccc(N(CC(=O)Nc2cccc(OC)c2)S(=O)(=O)c2c(C)nn(C)c2C)cc1 | x | 0.3 | 82.8* | 74.7* | 0.2 | x
O=C1NN(c2ccc(Cl)c(Cl)c2)C(=O)/C1=C/c1cccc(OC(=O)c2cccs2)c1 | 88.7 | 0.9 | 47.9 | 6.0 | 0.5 | -20.0
O=C(CCc1ccccc1)NNC(=O)C12CC3CC(CC(C3)C1)C2 | -0.2 | 1.1 | 3.5 | -8.8 | 1 | -1.6
O=C(NNC1=C(C(=O)C(F)(F)F)CCC1)c1ccccc1Cl | 1.9 | 1.1 | 95.7* | -10.1 | 0 | 1.2
COc1ccc(-c2nnn(CC(=O)NC3CCCc4ccccc43)n2)cc1OC (stereo unspecified) | 1.2 | 0.4 | 1.3 | 63.6* | 1 | 0.5
COc1cc(CCN2C(=O)c3cccc4cccc(c34)C2=O)c(S(=O)(=O)NCCCO)cc1OC | -1.2 | 0.3 | 38.5 | 66.4* | 0.6 | -3.6
COc1ccc(/C=C/c2nnc(NC(=O)CSc3ccc(Cl)cc3)s2)cc1 | 86.9 | x | x | x | x | -11.4
CCOC(=O)CSc1nc2cc(C(=O)NCc3ccco3)ccc2c(=O)n1C1CCCCC1 | 15.3 | 0.8 | 51.1* | 19.8 | 0.5 | 0.8
Cc1nn(CCc2n[nH]c(=S)n2C2CCCCC2)c(C)c1Br | x | 0.5 | 10.0 | 47.0 | 0.9 | x
COc1ccc2[nH]c(C)c(CCN(Cc3cccs3)C(=S)Nc3ccccc3)c2c1 | 8.2 | 0.5 | 86.3* | 50.1* | 0.1 | 6.5
O=C(CNS(=O)(=O)c1cccc2nsnc12)NCc1ccc(Cl)cc1 | -7.3 | 0.5 | 52.1* | 50.2* | 0.5 | -9.7
Cc1cccc(C)c1NC(=O)Cn1c(=O)n(CCCC(=O)NCc2ccco2)c(=O)c2sccc21 | -4.4 | 0.9 | 77.9* | 13.9 | 0.2 | -7.2
CCOC(=O)N1CCC(NC(=O)C2CCCN(C(=O)c3cc4sccc4n3C)C2)CC1 (stereo unspecified) | -4.7 | 1 | -67.0 | 4.7 | 1.7 | 10.6
Cc1ccc2c(CC(=O)OCc3nc(N)nc(Nc4ccccc4C)n3)coc2c1 | -0.8 | 0.9 | 46.5 | 11.5 | 0.5 | 38.7
O=C(CSc1nncs1)Nc1ccc(Cl)cn1 | -0.3 | x | x | x | x | -1.0
CS(=O)(=O)N(CC(=O)Nc1cccc(F)c1)Cc1ccccc1 | 2.9 | 0.1 | 81.6* | 90.9* | 0.2 | -11.2
Cc1ccc(NC(=O)CSc2nnc(NC(=O)CN3CCOCC3)s2)cc1 | -3.7 | 0.4 | 9.7 | 56.9* | 0.9 | -12.1
CSc1snc(SCC(N)=O)c1C#N | 1.3 | 1 | 2.7 | -1.0 | 1 | 8.9
O=C(COc1ncnc2ccccc12)NCCCN1CCCC1=O | 0.3 | 1.2 | -25.8 | -23.2 | 1.3 | -4.8
COc1ccc(C2=NOC(C(=O)NCCCn3ccnc3)C2)cc1 (stereo unspecified) | -3.5 | 0.2 | 84.5* | 84.1* | 0.2 | -20.6
SMILES | CD11b adhes enh | CYP2C19 activ | CYP2C9 inhib | CYP2C19 inh | CYP2C9 act | CD11b adhes inh
CCOC(=O)C1CCCN(C(=O)c2ccccc2Oc2ccccc2)C1 (stereo unspecified) | -1.6 | 0.1 | 99.4* | 86.6* | 0 | 1.1
O=C(Nc1ccc2c(c1)OCO2)N1CCN(c2ccccc2Cl)CC1 | -9.9 | 0.8 | 12.7 | 23.7 | 0.9 | 7.3
COc1ccc(C2CC(c3ccc(Br)cc3)Nc3nc(N)nn32)cc1 (stereo unspecified) | 3.9 | 0.8 | 51.4* | 21.8 | 0.5 | -11.5
Cc1cc2c(c(=O)n1CCc1ccccc1)C(C(C)C)C(C#N)=C(N)O2 (stereo unspecified) | x | 0.9 | 6.6 | 8.0 | 0.9 | x
CCSc1nc2c(c(=O)[nH]1)C(C(C)C)C(C#N)=C(N)O2 (stereo unspecified) | -2.5 | 1.2 | 11.7 | -24.2 | 0.9 | -6.6
CCOC(=O)C1CCCN(S(=O)(=O)c2cc(OCC(N)=O)c(C)cc2Cl)C1 (stereo unspecified) | 3.0 | 0.1 | -17.6 | 91.4* | 1.2 | -13.5
Cc1nc2ncnn2c(N2CCN(c3cccc(C(F)(F)F)c3)CC2)c1C | -0.4 | 0.4 | 43.7 | 64.2* | 0.6 | 15.5
COc1cccc2c3c(c(=O)[nH]c12)CCC(C)(C)O3 | -4.4 | 0.6 | 30.0 | 45.0 | 0.7 | -9.1
CCSc1nnc2c(n1)OC(c1ccc(C(=O)O)cc1)N(C(C)=O)c1ccccc1-2 (stereo unspecified) | -3.9 | 1.1 | -30.1 | -8.0 | 1.3 | 5.8
COC(=O)[C@H](CC(C)C)NC(=O)N1CCN(c2cccc(C(F)(F)F)c2)CC1 | 3.0 | 0.8 | -60.8 | 19.7 | 1.6 | -1.9
CC(C)N(Cc1nc(-c2ccccc2)no1)C(=O)C1CCCCC1 | -5.2 | 0.2 | 80.8* | 84.9* | 0.2 | 0.0
O=C(Nc1ccc2c(c1)OCO2)OCc1ccccc1 | -3.2 | 0.1 | 38.5 | 91.5* | 0.6 | 0.2
COc1ccc(OC)c(-n2c(SCC(=O)Nc3cc(C)on3)nnc2-c2c[nH]c3ccccc23)c1 | -1.4 | 0.2 | 67.8* | 84.0* | 0.3 | -4.9
CCOC(=O)c1cc2c(=O)n3cccc(C)c3nc2n(Cc2ccccc2Cl)c1=N | 6.9 | 1 | 12.8 | -0.2 | 0.9 | 12.6
CCOC(=O)c1cc2c(=O)n3cccc(C)c3nc2n(Cc2ccco2)c1=NC(=O)c1ccccc1 | 4.8 | x | x | x | x | -15.1
CN(C)CCNC(=O)Nc1ccc(Cl)c(Cl)c1 | -3.0 | 0.5 | 22.1 | 47.8 | 0.8 | -0.6
COc1ccc(C2CCCN2C(=O)Nc2ccccc2)cc1OC (stereo unspecified) | -0.1 | 0.3 | -36.7 | 71.5* | 1.4 | 2.3
